{
  "source": "PubChem BioAssay (Tox21)",
  "note": "Records with an inconclusive call do not appear. A call without a number means that no potency is given here. Active and inactive are the calls of the source. Calls come from the whole dose curve; as a rule, active = well fitted cell-killing curve with a large enough effect in the repeat runs; inconclusive = weak or mixed curves; inactive = flat fitted curve, though single readings scatter. Potency is the fitted concentration of half-maximal effect.",
  "data": [
    {"assay": "qHTS RealTime-Glo MT Cell Viability Assay in HepG2 cells - 8 hour (AID 1224873); note: nearly all actives have a fitted effect of over 55% in size", "conditions": "RealTime-Glo luminescence; series mostly up to 76.8 µM", "source_text": "National Center for Advancing Translational Sciences [NCATS]\nNIH Chemical Genomics Center [NCGC]\nU.S. Environmental Protection Agency [EPA]\nNational Institutes of Environmental Health Sciences [NIEHS]\nNational Toxicology Program [NTP]\nU.S. Food and Drug Administration [FDA]\nMeasure of cell viability is critical in the cell-base assay. Analysis of cell viability is necessary for the characterization of cell responses to cytotoxic drugs and environmental stress. A RealTime-Glo MT Cell Viability Assay to monitor cell viability in real time of continues cell culture during 40 hours of compound treatment was used to screen Tox21 10K library compounds in HepG2 cells. The RealTime-Glo MT Cell Viability Assay is a nonlytic, homogeneous, bioluminescent method to measure cell viability in real time using a simple, plate-based method. The assay involves adding NanoLuc luciferase and a cell-permeant prosubstrate to cells in culture. Viable cells reduce the proprietary prosubstrate to generate a substrate for NanoLuc luciferase. This substrate diffuses from cells into the surrounding culture medium, where it is rapidly used by the NanoLuc Enzyme to produce a luminescent signal. The signal correlates with the number of viable cells, making the assay well suited for cytotoxicity studies.\nTox21 Assay Protocol Summary:\nThe mixture of HepG2 cell suspension and reagents were dispensed at 600cells/6 ul/well in 1536-well tissue culture treated black solid bottom plates using a Multidrop dispenser. After the assay plates were incubated at a 37 C/5% CO2 incubator for 5 hours, 23 nL of compounds dissolved in DMSO, positive and negative controls was transferred to the assay plate by a pintool work station. The plates were incubated at 37 C for 40 hours. The luminescence intensity were measured at 0h, 8h, 16h, 24h, 32h and 40h time points using ViewLux plate reader during compound treatment.", "values": [
      {"compound": "CC(=O)/C=C/c1ccc2c(c1)OCO2", "Potency": "inactive"},
      {"compound": "CC[C@H]1C[C@@H]2C[C@H]3c4[nH]c5ccc(OC)cc5c4CCN(C2)[C@@H]13", "Potency": "inactive"},
      {"compound": "O=C(CBr)c1ccc(O)cc1", "Potency": "inactive"},
      {"compound": "CC1(C)[C@H](C(=O)O[C@H](C#N)c2cccc(Oc3ccccc3)c2)[C@@H]1/C=C(\\Cl)C(F)(F)F", "Potency": "inactive"},
      {"compound": "CC(=[OH+])/C=C(/C)[O-].CC(=[OH+])/C=C(\\C)[O-].CC(=[OH+])/C=C(\\C)[O-].[Fe]", "Potency": "inactive"},
      {"compound": "O=C1C=CC(=O)c2ccccc21", "Potency": "17.4 µM (active)"},
      {"compound": "O=[N+]([O-])c1cc(C(F)(F)F)c(Cl)c([N+](=O)[O-])c1Cl", "Potency": "43.6 µM (active)"},
      {"compound": "CCCCCCCCCCCCCC[P+](CCCCCC)(CCCCCC)CCCCCC", "note": "(tested in a mixture with another compound)", "Potency": "49 µM (active)"},
      {"compound": "CCCCOCN(C(=O)CCl)c1c(CC)cccc1CC", "Potency": "inactive"},
      {"compound": "O=C(Cl)c1ccc(Cl)cc1", "Potency": "inactive"},
      {"compound": "CC(C)(C)C(O)C(Oc1ccc(-c2ccccc2)cc1)n1cncn1", "note": "(stereo not given)", "Potency": "inactive"},
      {"compound": "ClCc1ccc(Cl)cc1Cl", "Potency": "inactive"},
      {"compound": "COP(=S)(OC)Oc1cc(Cl)c(Br)cc1Cl", "Potency": "inactive"},
      {"compound": "CCCCCCCCCC[N+](C)(C)CCCCCCCCCC", "Potency": "19.5 µM (active)"},
      {"compound": "CN(C)CCc1c[nH]c2cccc(O)c12", "Potency": "inactive"},
      {"compound": "Oc1ccc(C2(c3ccc(O)cc3)c3ccccc3-c3ccccc32)cc1", "Potency": "49 µM (active)"},
      {"compound": "O=C(CCCN1CCC2(CC1)C(=O)NCN2c1ccccc1)c1ccc(F)cc1", "Potency": "inactive"},
      {"compound": "CCC[CH2][Sn]([CH2]CCC)([CH2]CCC)[O]C(=O)c1ccccc1", "Potency": "0.776 µM (active)"},
      {"compound": "c1ccc2c(c1)[nH]c1cnccc12", "Potency": "inactive"},
      {"compound": "O=C(CCl)Nc1ccccc1", "Potency": "inactive"},
      {"compound": "O=[N+]([O-])O.O=[N+]([O-])O.[Cd]", "Potency": "inactive"},
      {"compound": "CN(C)C1CSSSC1", "Potency": "inactive"},
      {"compound": "CCOP(=S)(OCC)SCS(=O)(=O)C(C)(C)C", "Potency": "inactive"},
      {"compound": "CC(C)CCCCCOC(=O)c1ccccc1C(=O)OCCCCCC(C)C", "Potency": "inactive"},
      {"compound": "N#CSCSC#N", "Potency": "21.7 µM (active)"},
      {"compound": "CC(C)N1C(=O)N(c2ccccc2)CSC1=NC(C)(C)C", "Potency": "inactive"},
      {"compound": "Nc1ccc(Cl)cc1C(=O)c1ccccc1", "Potency": "inactive"},
      {"compound": "CC(O)C#N", "note": "(stereo not given)", "Potency": "inactive"},
      {"compound": "N#Cc1ccccc1N", "Potency": "inactive"},
      {"compound": "CC(=O)O[C@H]1CC[C@@]2(C)C(=CC[C@@H]3[C@@H]2CC[C@]2(C)C(=O)CC[C@@H]32)C1", "Potency": "inactive"},
      {"compound": "O=C(O)C1C2CCC(O2)C1C(=O)O", "note": "(stereo not given)", "Potency": "inactive"},
      {"compound": "CCS(=O)(=O)c1cccnc1S(=O)(=O)NC(=O)Nc1nc(OC)cc(OC)n1", "Potency": "inactive"},
      {"compound": "C[C@H]1CC[C@@H]2[C@@H](C)[C@H]3[C@H](C[C@H]4[C@@H]5CC=C6CC(O[C@@H]7O[C@H](CO)[C@H](O)[C@H](O[C@@H]8O[C@H](CO)[C@@H](O)[C@H](O)[C@H]8O)[C@H]7O[C@H]7O[C@@H](C)[C@H](O)[C@@H](O)[C@H]7O)CC[C@]6(C)[C@H]5CC[C@]34C)N2C1", "note": "(stereo not given in full)", "Potency": "45.1 µM (active)"},
      {"compound": "Clc1ccc(C(Cl)(Cl)Cl)c(Cl)c1", "Potency": "inactive"},
      {"compound": "CC(C)CBr", "Potency": "inactive"},
      {"compound": "NNC(=O)c1ccccc1", "Potency": "inactive"},
      {"compound": "SCc1ccco1", "Potency": "inactive"},
      {"compound": "CN(C)S(=O)(=O)N(SC(F)(Cl)Cl)c1ccccc1", "Potency": "21.9 µM (active)"},
      {"compound": "C[C@@H]1CC[C@@]2(OC1)O[C@H]1[C@@H](O)[C@H]3[C@@H]4CC[C@H]5C[C@@H](O[C@@H]6O[C@H](CO)[C@H](O[C@@H]7O[C@H](CO)[C@@H](O)[C@H](O[C@@H]8OC[C@@H](O)[C@H](O)[C@H]8O)[C@H]7O[C@@H]7O[C@H](CO)[C@@H](O)[C@H](O[C@@H]8O[C@H](CO)[C@@H](O)[C@H](O)[C@H]8O)[C@H]7O)[C@H](O)[C@H]6O)[C@H](O)C[C@]5(C)[C@H]4CC[C@]3(C)[C@H]1[C@@H]2C", "Potency": "16.4 µM (active)"},
      {"compound": "S=C=Nc1cccc2ccccc12", "Potency": "inactive"}
    ]}
  ]
}
